Assay [1] in a line: yeast TOR pathway RPL19A-GFP modulators, primary screen, cell-based, S. cerevisiae, multiplex flow cytometry (AID 1862; in the data active = percent of DMSO control GFP below about 86%;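 also: lower values mimic rapamycin by blocking the RPL19A rise seen in DMSO cells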). The following applies: S. cerevisiae RPL19A-GFP strain, flow cytometry fluorescence, 3 h; at 10 µM; stronger effect = lower value.
Assay [2] can be described thus: modulators of MEP2-GFP levels in yeast, primary screen, S. cerevisiae, multiplex flow cytometry (AID 1867;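 active = GFP response, as percent of the DMSO control, above the screen-wide mean plus 3 SD, about 139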;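 also: median GFP channel fluorescence of barcode-gated MEP2-GFP cells measured by flow cytometry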). The following applies: S. cerevisiae MEP2-GFP strain, 3 h, at 10 µM, stronger effect = higher value, 100% means same as DMSO wells. In general terms: In flow cytometry, cells or beads pass a laser one at a time.
Assay [3] is described as follows: modulators of CIT2-GFP expression in yeast, primary screen, S. cerevisiae, GFP fusion, multiplex flow cytometry (AID 1870;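 active = percent response above a set limit, the screen-wide mean plus 3 SD, cut at about 130% in these data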;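 also: barcoded CIT2-GFP strain pooled with four other GFP strains with rapamycin as positive control; median GFP fluorescence per well over plate mean of DMSO wells so 100% = DMSO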). The following applies: 3 h, at 10 µM, stronger effect = higher value.
Assay [4] is described as follows: modulators of LAP4-GFP expression in yeast, primary screen, S. cerevisiae, multiplex flow cytometry (AID 1873;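 active = GFP signal, as percent of the solvent control, above the screen mean plus 3 SD, about 149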). To be noted: 3 h, at 10 µM, stronger effect = higher value.
The nature of assay [5]: modulators of AGP1-GFP expression in yeast TOR pathway, primary screen, cell-based, multiplex flow cytometry, S. cerevisiae (AID 1887;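 active = GFP signal above the screen-wide mean plus 3 SD, that is over about 124.5% of the solvent control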;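 also: AGP1-GFP fusion strain of S. cerevisiae within a five-strain barcoded multiplex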). The following applies: 3 h, at 10 µM, stronger effect = higher value.
Assay [6] is described as follows: inhibitors of CD8+ T cell-vesicle binding, pilot screen, LFA-1/ICAM-1 modulator project, MLPCN validation set, flow cytometry (AID 2523;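 active = response below a set limit, under 55% cells CD8-positive and vesicle-bound, and CD8 cells' 90th-percentile brightness under 279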;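 as to vesicle binding response: mean PE anti-B7-1 fluorescence of CD8+ cells relative to row control; 100% = QL9-loaded vesicles with DMSO vehicle in the same plate row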). The following applies: 2C mouse CD8+ T cells, at 7 µM, stronger effect = lower value; double positive events: measured here: CD8+/vesicle+ event percentage.
Assay [7] addresses Integrin beta-1 (Homo sapiens) + Integrin alpha-4 (Homo sapiens) (UniProt P13612+P05556). As to the kind of experiment: inhibition of HUTS-21 binding to VLA-4, pilot screen, VLA-4 allosteric modulator project, U937 cells, HUTS-21 mAb, flow cytometry, validation set (AID 2674;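 active = inhibition above 50%, about 3 SD of the validation set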;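 also: antibody binding induced by the VLA-4 ligand LDV present at three times its Kd; 0% = LDV ligand with antibody and no compound and 100% = antibody without LDV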). To be noted: HUTS-21 LIBS mAb binding, at 6.7 µM, stronger effect = higher value, binding induced by LDV ligand.
Assay [8] is described as follows: superoxide lowering in aged yeast cells, pilot screen, validation compound set (AID 2706;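 active = superoxide response below 65% of plate, a cut near 3 SD across the whole screen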;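 also: yeast exposed to compound for one week at 30 degrees C before staining; 100% = mean of all compound wells on the same plate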). The following applies: S. cerevisiae aging, superoxide DHE fluorescence; at 10 µM, stronger effect = lower value.
Assay [9] deals with Beta-adrenergic receptor kinase 1 (Homo sapiens) (UniProt P25098). The assay can be described thus: GRK2 binders displacing RNA aptamer, biochemical, validation, human GRK2, bead flow cytometry (AID 488806;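 active = aptamer binding inhibition above 30%, about 3 SD of noise from non-fluorescent compounds; inactive = inhibition at or below 30%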). To be noted: bead-bound GRK2, FAM-aptamer displacement, at 10 µM, stronger effect = higher value.
Assay [10] addresses AP-2 complex subunit beta (Homo sapiens) (UniProt P63010). The assay can be described thus: inhibitors of arrestin peptide binding to AP2, pilot screen, biochemical, validation set, GST-AP2 beads, flow cytometry (AID 504541;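 active = inhibition above 54%, about 3 SD of non-fluorescent compounds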;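 also: AP2 carries R879A mutation and is captured from E. coli lysate; bead-bound FITC arrestin peptide fluorescence measuring arrestin peptide binding to AP2; 0% = DMSO wells and 100% = excess unlabeled arrestin peptide control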). To be noted: FITC arrestin peptide, at 10 µM, stronger effect = higher value, AP2 beta2 appendage fragment, R879A mutant.
The nature of assay [11]: yeast V-ATPase proton transport modulators, S. cerevisiae, pHLuorin, HTS validation (AID 504600; in the data active = response above about 15%;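 also: plate controls were DMSO for no effect and reference compound for full effect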). To be noted: S. cerevisiae pHLuorin cytosolic pH, at 10 µM, stronger effect = higher value.
The subject of assay [12] is anti-desmoglein-3 scFv antibody binding to human DSG3. The assay can be described thus: inhibitors of anti-DSG3 scFv binding to DSG3, pilot screen, biochemical, validation compound set, bead-based, flow cytometry (AID 588368;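 active = binding below the plate cutoff, the plate median minus 3 SD, with a reading above zero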;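 also: signal is the median channel fluorescence of bead-bound GFP antibody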). To be noted: Protein G beads, DSG3-Fc, scFv-GFP binding, at 10 µM, stronger effect = lower value.
Assay [13] is described as follows: inhibitors of fungal efflux pumps CDR1, CDR2, MDR1, pilot screen, validation compound set, multiplex, phenotypic (AID 588506;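 active = efflux inhibition above 0.42, the validation set average plus 4 SD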;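 also: Nile Red retained in cells so higher fluorescence means more efflux inhibition; 0 = negative control wells and 1 = enniatin B 25 µM full block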). The following applies: S. cerevisiae pump-expressing triplex, Nile Red efflux flow cytometry; at 10 µM; stronger effect = higher value; the pumps come from Candida albicans.
Assay [14] addresses ATP-binding cassette sub-family B member 6 (Homo sapiens) (UniProt Q9NP58). As to the kind of experiment: ABCB6 transporter inhibitors, pilot screen, K562-ABCB6 cells, flow cytometry, validation set (AID 588550).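 Also: 0% = DMSO wells and 100% = benzethonium chloride 70 µM positive control.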 The following applies: K562-ABCB6 porphyrin accumulation, 1 h, at 10 µM, stronger effect = higher value.
Assay [15] in a line: promoters of myeloid differentiation in arrested cells, primary screen, cell-based, GFP/MAC1 double positive, flow cytometry, validation set (AID 588685;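 active = differentiation response of at least 50%, scaled between solvent and reference control, from cells with both markers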;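 also: compound exposure lasts four days before antibody staining and flow analysis; 0% = DMSO wells and 100% = 5 µM fulvestrant positive control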). The following applies: ER-HoxA9 marrow cells, stronger effect = higher value, normalized: vehicle 0, fulvestrant 100.

SMILES strings stand for the structures. Results filed as inconclusive are left out. Calls of active or inactive are those of the source.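 The calls were made as follows, unless noted: active = inhibition above the screen-wide mean plus 3 SD, about 51%; inactive = the rest.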

ATP-binding cassette sub-family B member 6 (Homo sapiens), sequence (Q9NP58 whole entry, looked up): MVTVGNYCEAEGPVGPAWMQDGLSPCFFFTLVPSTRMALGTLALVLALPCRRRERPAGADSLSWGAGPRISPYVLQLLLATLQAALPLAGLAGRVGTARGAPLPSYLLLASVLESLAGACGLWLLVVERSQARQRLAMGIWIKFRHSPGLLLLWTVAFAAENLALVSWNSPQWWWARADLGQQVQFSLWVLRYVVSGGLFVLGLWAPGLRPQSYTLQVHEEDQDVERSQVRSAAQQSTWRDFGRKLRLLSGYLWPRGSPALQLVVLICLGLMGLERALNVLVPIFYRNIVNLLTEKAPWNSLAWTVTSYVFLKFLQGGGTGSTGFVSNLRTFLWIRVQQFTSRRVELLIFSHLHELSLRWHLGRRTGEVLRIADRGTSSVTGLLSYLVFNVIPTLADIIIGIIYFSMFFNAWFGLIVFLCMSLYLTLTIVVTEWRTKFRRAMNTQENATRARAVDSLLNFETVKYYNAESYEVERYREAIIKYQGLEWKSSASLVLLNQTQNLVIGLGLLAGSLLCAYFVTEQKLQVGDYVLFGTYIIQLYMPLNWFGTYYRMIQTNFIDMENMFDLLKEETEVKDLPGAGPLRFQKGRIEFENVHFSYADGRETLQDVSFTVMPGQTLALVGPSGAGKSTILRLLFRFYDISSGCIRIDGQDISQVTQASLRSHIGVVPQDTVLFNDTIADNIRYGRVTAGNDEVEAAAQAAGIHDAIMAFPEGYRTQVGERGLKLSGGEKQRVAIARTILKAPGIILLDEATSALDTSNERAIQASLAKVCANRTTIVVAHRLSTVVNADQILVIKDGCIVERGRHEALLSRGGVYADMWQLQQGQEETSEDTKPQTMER
Integrin beta-1 (Homo sapiens) + Integrin alpha-4 (Homo sapiens), sequence (P05556 whole entry, looked up): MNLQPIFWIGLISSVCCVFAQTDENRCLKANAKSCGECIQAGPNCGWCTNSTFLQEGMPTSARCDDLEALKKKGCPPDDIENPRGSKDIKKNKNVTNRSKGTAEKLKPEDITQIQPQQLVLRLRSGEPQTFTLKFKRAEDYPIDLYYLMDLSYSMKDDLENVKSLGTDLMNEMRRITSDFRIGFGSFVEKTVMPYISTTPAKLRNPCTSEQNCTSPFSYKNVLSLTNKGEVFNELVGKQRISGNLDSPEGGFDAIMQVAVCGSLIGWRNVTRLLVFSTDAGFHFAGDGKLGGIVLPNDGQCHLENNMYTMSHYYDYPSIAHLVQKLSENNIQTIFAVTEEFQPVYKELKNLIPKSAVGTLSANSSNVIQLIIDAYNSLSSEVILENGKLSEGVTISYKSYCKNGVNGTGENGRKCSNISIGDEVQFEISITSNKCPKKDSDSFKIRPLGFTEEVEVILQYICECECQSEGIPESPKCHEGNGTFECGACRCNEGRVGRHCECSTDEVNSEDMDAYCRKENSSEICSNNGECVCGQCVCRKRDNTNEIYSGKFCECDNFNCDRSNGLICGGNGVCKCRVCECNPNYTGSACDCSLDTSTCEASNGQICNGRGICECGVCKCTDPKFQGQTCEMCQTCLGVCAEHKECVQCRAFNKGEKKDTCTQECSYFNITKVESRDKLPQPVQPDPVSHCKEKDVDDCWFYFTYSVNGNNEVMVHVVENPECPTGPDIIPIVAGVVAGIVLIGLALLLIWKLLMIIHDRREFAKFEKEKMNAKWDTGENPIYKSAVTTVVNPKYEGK
Integrin beta-1 (Homo sapiens) + Integrin alpha-4 (Homo sapiens), sequence (P13612 whole entry, looked up): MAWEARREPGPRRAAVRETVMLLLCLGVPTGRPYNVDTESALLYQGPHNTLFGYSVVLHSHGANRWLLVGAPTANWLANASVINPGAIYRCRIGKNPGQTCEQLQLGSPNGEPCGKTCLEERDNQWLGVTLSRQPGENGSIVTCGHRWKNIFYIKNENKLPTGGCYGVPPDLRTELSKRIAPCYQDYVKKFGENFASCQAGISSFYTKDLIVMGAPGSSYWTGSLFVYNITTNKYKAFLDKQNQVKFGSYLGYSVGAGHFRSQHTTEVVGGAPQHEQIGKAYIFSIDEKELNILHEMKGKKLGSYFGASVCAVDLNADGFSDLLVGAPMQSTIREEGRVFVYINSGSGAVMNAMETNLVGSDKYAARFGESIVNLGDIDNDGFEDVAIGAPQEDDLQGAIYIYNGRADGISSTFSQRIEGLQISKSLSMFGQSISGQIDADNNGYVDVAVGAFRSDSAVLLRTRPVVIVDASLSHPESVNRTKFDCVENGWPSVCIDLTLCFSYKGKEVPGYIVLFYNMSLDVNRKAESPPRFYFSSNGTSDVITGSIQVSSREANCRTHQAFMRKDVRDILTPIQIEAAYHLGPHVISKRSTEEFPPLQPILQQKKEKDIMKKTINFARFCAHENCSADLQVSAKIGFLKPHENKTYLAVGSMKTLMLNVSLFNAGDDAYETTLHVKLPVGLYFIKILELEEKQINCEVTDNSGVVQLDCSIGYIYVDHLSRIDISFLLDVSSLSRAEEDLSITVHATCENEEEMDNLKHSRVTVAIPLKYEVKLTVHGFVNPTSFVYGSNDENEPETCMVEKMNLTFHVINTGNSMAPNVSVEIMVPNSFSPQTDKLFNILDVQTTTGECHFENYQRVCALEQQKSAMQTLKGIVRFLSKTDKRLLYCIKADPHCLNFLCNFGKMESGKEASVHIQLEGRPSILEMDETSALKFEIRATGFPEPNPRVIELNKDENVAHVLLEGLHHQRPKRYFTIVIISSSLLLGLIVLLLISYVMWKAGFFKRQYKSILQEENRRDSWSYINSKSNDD
Beta-adrenergic receptor kinase 1 (Homo sapiens), sequence (P25098 whole entry, looked up): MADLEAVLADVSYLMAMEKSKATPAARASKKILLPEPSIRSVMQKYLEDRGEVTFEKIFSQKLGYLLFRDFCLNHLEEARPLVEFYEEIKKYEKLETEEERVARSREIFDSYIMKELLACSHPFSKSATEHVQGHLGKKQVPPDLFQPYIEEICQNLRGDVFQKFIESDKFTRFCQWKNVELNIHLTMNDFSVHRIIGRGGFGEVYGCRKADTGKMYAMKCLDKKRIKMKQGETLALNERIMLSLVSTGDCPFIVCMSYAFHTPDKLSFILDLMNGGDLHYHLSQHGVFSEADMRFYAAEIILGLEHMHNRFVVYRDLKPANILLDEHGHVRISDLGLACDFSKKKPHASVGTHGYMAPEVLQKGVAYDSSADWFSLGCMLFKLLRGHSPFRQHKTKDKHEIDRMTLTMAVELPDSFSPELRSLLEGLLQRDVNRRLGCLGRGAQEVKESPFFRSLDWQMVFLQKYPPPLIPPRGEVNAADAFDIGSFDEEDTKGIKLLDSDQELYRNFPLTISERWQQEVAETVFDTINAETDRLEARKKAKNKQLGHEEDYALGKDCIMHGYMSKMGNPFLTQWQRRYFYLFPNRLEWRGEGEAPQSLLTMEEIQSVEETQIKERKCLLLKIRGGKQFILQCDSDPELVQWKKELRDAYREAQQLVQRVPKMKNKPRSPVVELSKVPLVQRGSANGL
AP-2 complex subunit beta (Homo sapiens), sequence (P63010 whole entry, looked up, the tested form may be a part, one chain of several): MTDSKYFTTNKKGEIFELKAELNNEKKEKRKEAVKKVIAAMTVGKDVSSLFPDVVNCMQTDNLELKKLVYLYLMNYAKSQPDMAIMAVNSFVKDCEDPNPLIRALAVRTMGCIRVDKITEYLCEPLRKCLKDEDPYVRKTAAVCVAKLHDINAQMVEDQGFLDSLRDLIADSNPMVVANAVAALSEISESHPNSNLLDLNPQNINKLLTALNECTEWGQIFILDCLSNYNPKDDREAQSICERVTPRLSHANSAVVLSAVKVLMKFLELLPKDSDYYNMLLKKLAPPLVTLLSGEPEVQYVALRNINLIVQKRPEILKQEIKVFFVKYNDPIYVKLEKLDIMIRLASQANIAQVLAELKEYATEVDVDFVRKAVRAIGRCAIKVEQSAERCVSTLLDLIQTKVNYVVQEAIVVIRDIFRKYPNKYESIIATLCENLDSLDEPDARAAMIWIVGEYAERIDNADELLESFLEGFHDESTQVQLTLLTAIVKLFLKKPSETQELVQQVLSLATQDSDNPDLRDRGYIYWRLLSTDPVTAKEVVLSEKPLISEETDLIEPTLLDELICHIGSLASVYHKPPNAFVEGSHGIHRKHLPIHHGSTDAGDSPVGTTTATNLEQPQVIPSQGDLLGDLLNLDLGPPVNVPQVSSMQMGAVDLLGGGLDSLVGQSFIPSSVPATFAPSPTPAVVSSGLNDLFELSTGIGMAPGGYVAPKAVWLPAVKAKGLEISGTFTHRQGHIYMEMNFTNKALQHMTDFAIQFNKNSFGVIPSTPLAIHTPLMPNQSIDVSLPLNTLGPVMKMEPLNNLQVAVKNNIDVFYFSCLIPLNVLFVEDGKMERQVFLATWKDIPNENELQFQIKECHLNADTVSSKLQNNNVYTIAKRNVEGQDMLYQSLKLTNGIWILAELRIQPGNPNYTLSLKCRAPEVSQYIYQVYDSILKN

Broadly, the inhibition is the relative decrease from the control value, in per cent. As for `O=C(/C=C/c1ccc(Cl)cc1)NCCc1ccccc1`, the percent of DMSO control GFP in [1] is 102% (inactive). The GFP response vs DMSO was 92.8% (inactive) in assay [2] and 97.4% (inactive) in assay [4]. The percent response of DMSO control in assay [3] is 97.9% (inactive). Moreover, the GFP response, % of DMSO in [5] was 97.5% (inactive). The double positive events in assay [6] was 54.1%. Moreover, the vesicle binding response in [6] was 270% (inactive). The inhibition in assay [7] is 2.56% (inactive); in assay [10] it was -7.53% (inactive); in assay [14], 7% (inactive). For the same compound, the superoxide response (% of plate) in [8] is 106% (inactive). In assay [9], the aptamer binding inhibition is -1% (inactive). For the same compound, in [11], the response was 2.01% (inactive). Also, the binding (% of control) in assay [12] was 98.2% (inactive). The efflux inhibition (fraction of control) in assay [13] was -0.09 (inactive). Moreover, in assay [15], the differentiation response was -5.05% (inactive).

Regarding `COc1ccc2[nH]c3c(c2c1)CCn1c-3nc2ccccc2c1=O`, the percent of DMSO control GFP in assay [1] was 101% (inactive). Besides, the GFP response vs DMSO was 105% (inactive) in assay [2] and 116% (inactive) in assay [4]. Further, the percent response of DMSO control in [3] was 104% (inactive). The GFP response, % of DMSO in [5] is 101% (inactive). In assay [6], this compound showed a double positive events of 48.2%. Besides, the vesicle binding response in assay [6] was 168% (inactive). Moreover, the values for the inhibition in [7], in [10] and in assay [14] were 2.56% (inactive), 10.7% (inactive) and 7% (inactive), respectively. Besides, the superoxide response (% of plate) in [8] was 95.3% (inactive). Moreover, the aptamer binding inhibition in assay [9] was -2% (inactive). Moreover, the response in assay [11] was 11.4% (inactive). Further, in assay [12], the binding (% of control) is 97.2% (inactive). Also, the efflux inhibition (fraction of control) in assay [13] was -0.12 (inactive). In addition, the differentiation response in assay [15] is 0% (inactive).

As for `Cc1cc(-c2nn(-c3ccccc3F)cc2CN2CCC(O)CC2)c(C)s1`, the percent of DMSO control GFP in [1] is 102% (inactive). Further, the GFP response vs DMSO in assay [2] is 98.9% (inactive); in assay [4], 93.3% (inactive). Also, in [3], the percent response of DMSO control was 104% (inactive). For the same compound, the GFP response, % of DMSO in assay [5] was 95.5% (inactive). This compound also registered a double positive events in assay [6] of 47.2%. Besides, in assay [6], the vesicle binding response is 132% (inactive). Moreover, the inhibition in assay [7] is -7.7% (inactive); in [10], -9.39% (inactive); in [14] it was 10% (inactive). The superoxide response (% of plate) in [8] is 93.1% (inactive). The aptamer binding inhibition in assay [9] was 4% (inactive). In addition, in assay [11], the response is 0.7% (inactive). The binding (% of control) in assay [12] is 98.3% (inactive). In addition, the efflux inhibition (fraction of control) in assay [13] was -0.35 (inactive). In addition, in assay [15], the differentiation response was -30.9% (inactive).

In the case of `CN(CCCN1CCOCC1)Cc1cn(C)nc1-c1ccccc1F`, in [1], the percent of DMSO control GFP is 95.5% (inactive). For the same compound, the GFP response vs DMSO in assay [2] was 106% (inactive); in assay [4] it was 124% (inactive). Also, the percent response of DMSO control in assay [3] is 104% (inactive). Moreover, in [5], the GFP response, % of DMSO was 114% (inactive). Besides, in [6], the double positive events is 62.1%. Moreover, the vesicle binding response in [6] is 246% (inactive). Also, the inhibition in [7] is -8.78% (inactive); in assay [10], 70.2% (active); in assay [14] it was 2% (inactive). For the same compound, in assay [8], the superoxide response (% of plate) is 104% (inactive). Moreover, in assay [9], the aptamer binding inhibition is -1% (inactive). The response in assay [11] was 2.44% (inactive). Besides, the binding (% of control) in assay [12] was 112% (inactive). The efflux inhibition (fraction of control) in [13] was 0.04 (inactive). Moreover, in assay [15], the differentiation response was -1.05% (inactive).

Regarding `Cc1nc(C(=O)Nc2ccccc2Cl)cc2c1[nH]c1ccccc12`, the percent of DMSO control GFP in [1] is 99.6% (inactive). Besides, the GFP response vs DMSO was 108% (inactive) in assay [2] and 100% (inactive) in assay [4]. Also, the percent response of DMSO control in assay [3] is 106% (inactive). Moreover, in assay [5], the GFP response, % of DMSO is 98.2% (inactive). This compound showed a double positive events in assay [6] of 53.9%. Moreover, in assay [6], the vesicle binding response is 172% (inactive). Further, the inhibition is -1.17% (inactive) in [7], -0.33% (inactive) in assay [10] and 11% (inactive) in assay [14]. For the same compound, the superoxide response (% of plate) in assay [8] was 111% (inactive). In assay [9], the aptamer binding inhibition is 1% (inactive). Moreover, the response in assay [11] is 2.14% (inactive). In assay [12], the binding (% of control) is 95.4% (inactive). In addition, in assay [13], the efflux inhibition (fraction of control) is 0.14 (inactive). Moreover, in assay [15], the differentiation response was -9.89% (inactive).

The values are drawn from PubChem BioAssay.
